What all share (experiment): NCI-60 one-dose screen, 48 h (100 = growth as untreated, 0 = no growth, -100 = all killed)
Holding throughout (conditions): 10 µM unless noted

In test [1] the test system is SK-MEL-2 melanoma.
The subject of test [2] is EKVX NSCLC.
Test [3] has as its system SN12C renal.
Test [4] has as its system UO-31 renal.
Test [5] relates to TK-10 renal.
In test [6] the test system is ACHN renal.
The test system of test [7] is CAKI-1 renal.
In test [8] the test system is A498 renal.
The test system of test [9] is MOLT-4 leukemia.
Test [10] concerns SR leukemia.
For test [11], the system named is RPMI-8226 leukemia.
Test [12] has as its system OVCAR-8 ovarian.
For test [13], the system named is OVCAR-5 ovarian.
Test [14] has as its system OVCAR-4 ovarian.
For test [15], the system named is SK-OV-3 ovarian.
Test [16] relates to IGROV1 ovarian.
Test [17] relates to HS 578T breast.
Test [18] has as its system NCI/ADR-RES ovarian.
The subject of test [19] is OVCAR-3 ovarian.

Growth data for nine molecules are collected here from PubChem BioAssay (NCI).

Each structure is given as a SMILES string. The panel holds about 83,000 compounds, 20% with a hit somewhere; the sample as a whole holds those more often.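 A percent growth of 40 corresponds to 60% growth inhibition; 0 means no net growth; -100 means all cells died. Active threshold: below 10.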 Values without a mark were called inactive. Activity calls are given as the source filed them.

For `CC/C=C1/C(=O)C=C[C@@H]1C/C=C\CCCC(=O)O`, the growth is 87% in [1]; 101% in test [2]; 79.9% in test [3]; 103% in [4]; 105% in [5]; 85.5% in [6]. Besides, the growth is 84.9% in test [7]; 104% in test [8]; 9.64% (active) in test [9]; 20% in test [10]; 19.9% in test [11]; 66.5% in test [12]. The growth was 123% in [13]; 86.9% in test [14]; 111% in test [15]; 114% in test [16]; 69.1% in test [17]; 91.5% in test [18].

For the molecule `CN(C)CC1=NC2SC=C(c3ccccc3)C2C(=O)N1CC#N` (stereo not given), the growth was 104% in test [1]; 95.9% in test [2]; 109% in test [3]; 13.2% in [4]; 95.3% in test [5]; 104% in [6]. For the same molecule, the growth in test [7] is 97.5%; in test [8], 103%; in [9], 82%; in test [10], 70.4%; in [11], 49.6%; in [12], 97.1%. The growth was 85.3% in test [14], 119% in test [15], 110% in test [19] and 98.1% in test [18].

With `COc1ccc(-c2nc(SC(C)C)nc(NNC(N)=S)c2C#N)cc1`, the growth in [1] was 48.7%; in test [2] it was 65.7%; in [3] it was 55.1%; in [4] it was 64.3%; in test [5], 72.9%; in [6], 72.1%. Further, the growth in test [7] is 42.3%; in [8] it was 50.2%; in test [9] it was 32.1%; in test [10] it was 24.4%; in [11], 32.7%; in test [12] it was 71.2%. Besides, the growth is 66% in test [13]; 86.3% in test [14]; 73% in test [15]; 52.6% in [16]; 54.9% in [17]; 19.6% in test [18].

As for `Cc1ccc(C(=O)COc2cccc(/C=C3\Oc4ccccc4C3=O)c2)cc1`, the growth in test [1] was 105%; in test [2], 97.1%; in test [3] it was 105%; in [4] it was -37.1% (active); in test [5] it was 114%; in test [6], 97.6%. Besides, the growth in test [7] is 47.6%; in [8] it was 147%; in [9] it was 73.8%; in test [10], 71.9%; in [11] it was 106%; in test [12], 106%. The growth in test [13] is 106%; in [15], 134%; in test [19], 96.6%; in [17], 322%; in test [18], 88.3%.

`N#CC1=C(c2ccc(Br)cc2)NC(SCC(=O)c2ccc(Br)cc2)NC1=O` (stereo not given): the growth in test [1] is 98%; in test [2], 104%; in [3] it was 109%; in test [4], 89.9%; in test [5], 118%; in test [6], 109%. In addition, the growth in [7] is 97.1%; in test [8], 80.1%; in test [9] it was 92%; in [10], 101%; in [11], 107%; in test [12], 103%. Besides, the growth in test [15] is 110%; in test [16] it was 114%; in test [19] it was 102%; in [17], 97%; in test [18], 107%.

Consider `NC(=N\N=C/c1cccc([N+](=O)[O-])c1)/C(N)=N\N=C/c1cccc([N+](=O)[O-])c1`, for which the growth in [1] was 75%; in [2], 79.5%; in [3], 86.8%; in test [4] it was 107%; in test [5], 27.6%; in test [6], 94%. The growth in test [7] is 53.8%; in test [8], 61.5%; in test [9] it was 86%; in test [10] it was 71.3%; in test [11], 70.5%; in [12], 57.8%. Besides, the growth in test [13] is 101%; in [15], 61.1%; in test [16], 96.1%; in [19] it was 42.9%; in [17] it was -11.6% (active); in test [18], 80.5%.

For the molecule `N#Cc1c(N2CCNCC2)nc2sc3cc(Cl)c(Cl)cc3n2c1=N`, the growth in test [1] was 112%; in test [2] it was 98.8%; in test [3], 93.2%; in [4] it was 80.8%; in test [5] it was 141%; in [6], 102%. Moreover, the growth is 101% in test [7]; 115% in [8]; 70.4% in [9]; 116% in [10]; 80.2% in test [11]; 94.5% in test [12]. In addition, the growth in test [13] was 131%; in test [14], 85.5%; in [15] it was 84.7%; in [19], 107%; in test [17], 114%; in test [18], 106%.

For `c1cc2ccc3cc2cc1CNCCOCCNCc1ccc2ccc(cc2c1)CNCCOCCNC3`, the growth in test [1] is -63.5% (active); in test [2], 21.4%; in test [3], -19.9% (active); in test [4] it was 73.7%; in test [5], 8.5% (active); in [6], 70%. In addition, the growth is 15.4% in test [7]; 31.7% in [8]; 4.08% (active) in [9]; 10.1% in [10]; 0.51% (active) in [11]; -3.14% (active) in test [12]. Also, the growth is -40.4% (active) in test [14]; -4.09% (active) in [16]; -40% (active) in test [19]; -17.6% (active) in test [17]; 105% in [18].

As for `CC1SC(c2ccc(OCc3ccccc3)cc2)N(NC(=O)C(O)(c2ccccc2)c2ccccc2)C1=O` (stereo not given), the growth in test [1] is 74.4%; in [2], 47%; in test [3], 85.6%; in [4] it was 54.6%; in test [5] it was 58.6%; in test [6] it was 55.3%. For the same molecule, the growth in [7] was 44.3%; in [8], 55.8%; in test [9], 28.7%; in test [10] it was 35.9%; in test [11] it was -7.26% (active); in test [12], 77.8%. Moreover, the growth is 80.5% in test [13], 73.3% in test [15], 74.6% in test [17] and 63.5% in [18].
